Experimental data: PubChem BioAssay (NCI)
About 83,000 compounds went through this panel and 20% of them were active in at least one assay; those are over-represented in the sample as a whole.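 Plates (96-well) were seeded with cells, treated with compound at one concentration, and incubated for 48 hours before percent growth was determined.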 Unmarked numbers belong to inactive results. Calls of active or inactive are those of the source. Rule for the calls: active = growth percent below 10; inactive = the rest.

Experiments:
Test in all cases: NCI-60 one-dose screen, 48 h (100 = growth as untreated, 0 = no growth, -100 = all killed)
Conditions in all cases: 10 µM
RPMI-8226 leukemia = test system: RPMI-8226 leukemia
OVCAR-8 ovarian = test system: OVCAR-8 ovarian
OVCAR-5 ovarian = test system: OVCAR-5 ovarian
OVCAR-4 ovarian = test system: OVCAR-4 ovarian
SK-OV-3 ovarian = test system: SK-OV-3 ovarian
IGROV1 ovarian = test system: IGROV1 ovarian
OVCAR-3 ovarian = test system: OVCAR-3 ovarian
HS 578T breast = test system: HS 578T breast
NCI/ADR-RES ovarian = test system: NCI/ADR-RES ovarian
T-47D breast = test system: T-47D breast
BT-549 breast = test system: BT-549 breast
MDA-MB-435 melanoma = test system: MDA-MB-435 melanoma
SW-620 colon = test system: SW-620 colon
MCF7 breast = test system: MCF7 breast
HCT-116 colon = test system: HCT-116 colon
HCC-2998 colon = test system: HCC-2998 colon
KM12 colon = test system: KM12 colon

Row | Compound | growth (RPMI-8226 leukemia) | growth (OVCAR-8 ovarian) | growth (OVCAR-5 ovarian) | growth (OVCAR-4 ovarian) | growth (SK-OV-3 ovarian) | growth (IGROV1 ovarian) | growth (OVCAR-3 ovarian) | growth (HS 578T breast) | growth (NCI/ADR-RES ovarian) | growth (T-47D breast) | growth (BT-549 breast) | growth (MDA-MB-435 melanoma) | growth (SW-620 colon) | growth (MCF7 breast) | growth (HCT-116 colon) | growth (HCC-2998 colon) | growth (KM12 colon)
1 | COc1ccc(-c2nn(-c3cccc(NC(=O)Nc4cc(C(F)(F)F)cc(C(F)(F)F)c4)c3)cc2-c2ccncc2)cc1Cl | -25.1% (active) | 1.12% (active) | 18.7% | 16.4% | 8.88% (active) | 4.91% (active) | 5.75% (active) | 0.225% (active) | 5.83% (active) | 2.31% (active) | -1.8% (active) | -42.8% (active) | 10.9% | 0.561% (active) | -22% (active) | 8.03% (active) | -2.5% (active)
2 | COc1ccc(/C=C/C(=O)Nc2ccc(-c3nc4ccc(F)cc4s3)cc2)cc1 | 75.4% | 103% | 112% | 83.2% | 114% | 104% | 113% | 111% | 111% | 91% | 86.7% | 97% | 106% | 38.9% | 88.5% | 99.1% | 101%
3 | CC(=O)c1nc2ccccc2n1CCNC(N)=O | 32% | 85.1% | 97.5% | 93.1% | 91.5% | 88.9% | 82.7% | 68.9% | 101% | 67.8% | 74.4% | -13.7% (active) | 57.6% | 52.4% | 37.2% | 95.8% | 66.4%
4 | c1ccc2c(c1)oc1c3c(ccc12)NCCC3 | 93.8% | 98.2% | 102% | 94.3% | 107% | 98.6% | 103% | 109% | 97.7% | 59.9% | 89.5% | 106% | 103% | 40.9% | 95.7% | 97.2% | 101%
5 | Clc1ccc(Nc2ccnc(NCCCNc3ccnc4cc(Cl)ccc34)n2)cc1 | -62.1% (active) | -49% (active) | 18.3% | 6.79% (active) | -32% (active) | -6.05% (active) | -19% (active) | -56.7% (active) | 4.05% (active) | -63.7% (active) | 0.946% (active) | -87.3% (active) | -60.9% (active) | -89.8% (active) | -78.3% (active) | -88.9% (active) | -16.2% (active)
6 | CC(C)=CCc1cc(O)cc2c1OC(C=C(C)C)C1=C2C(=O)C2=C(C1=O)S(=O)(=O)CCN2 (stereo unspecified) | 51.4% | 10.8% | 152% | 5.54% (active) | 84.7% | -0.954% (active) | 0.638% (active) | 70.3% | 91.7% | -0.36% (active) | 58.9% | -68.3% (active) | 4.52% (active) | -50% (active) | -8.73% (active) | 36.4% | 69.2%
7 | COc1ccc2c(c1OC)O/C(=C\c1ncc([N+](=O)[O-])n1C)C2=O | 34.9% | -18.2% (active) | 53.7% | 78.9% | 24.8% | -14.8% (active) | -24.2% (active) | 46.5% | 15.1% | 94.8% | -41.3% (active) | -76.4% (active) | -21.2% (active) | 28.9% | 4.48% (active) | 34.6% | 43.1%
8 | Oc1[nH]c2cc(Cl)ccc2c1/C=c1/ccc2c(c1)N=C(c1cc(F)cc(F)c1)N=2 | -4.53% (active) | 30.5% | 75.5% | 48.8% | 1.53% (active) | 43% | -50.4% (active) | 17.3% | 2.67% (active) | 30.9% | 37.5% | -32.5% (active) | 24.8% | 11% | 18.8% | 58% | 13.1%
9 | CC(C)=CCc1cc(O)cc2c1OC(C=C(C)C)C1=C2C(=O)C2=C(NCCS2(=O)=O)C1=O (stereo unspecified) | 63.9% | 3.18% (active) | 41.3% | 1.98% (active) | 4.28% (active) | -22.3% (active) | -9.92% (active) | 11.2% | 87.7% | -10% (active) | 18.3% | -56.4% (active) | 4.68% (active) | -54.5% (active) | -15.4% (active) | -12.6% (active) | 43.3%
10 | COc1ccc(-c2nc3ccccn3c2-c2nnc(-c3cc(OC)c(OC)c(OC)c3)o2)cc1 | 75.1% | 35.5% | 82.7% | 64.8% | 44.3% | 87% | 40.4% | 82.2% | 63.7% | 48% | 42.7% | 96.2% | 74.9% | 63.4% | 32.1% | 85.4% | 65%
11 | Cc1cccc(NC2=C(C#N)C(=O)NC3(CCCC3)S2)c1 | 90% | 100% | 103% | 103% | 103% | 168% | 116% | 103% | 100% | 102% | 102% | 101% | 103% | 89.8% | 105% | 95.8% | 104%
12 | Fc1cc(C(F)(F)F)ccc1-c1cncnc1NC1CCCCCC1 | 76.1% | 87.1% | 106% | 85.3% | 101% | 96.8% | 109% | 102% | 91.4% | 91.8% | 96% | 104% | 101% | 92.3% | 95.8% | 107% | 107%
13 | Clc1ccc2c(NCCCNc3nccc(Nc4ccc(Br)cc4)n3)ccnc2c1 | -59.9% (active) | -65.2% (active) | 15.3% | -9.2% (active) | -44.1% (active) | 24.2% | -22.8% (active) | -56% (active) | 0.467% (active) | -56.2% (active) | 4.45% (active) | -88.3% (active) | -74.4% (active) | -98.8% (active) | -97.5% (active) | -91.4% (active) | -48.6% (active)
14 | CN(C)CC(O)c1ccc2cc(Br)c3ccccc3c2c1 (stereo unspecified) | 56.1% | 79.7% | 68.4% | 84.9% | 95.4% | 22.5% | 81% | 74.9% | 59.7% | 69.4% | 75.8% | 42.4% | 63.7% | 35.1% | 41.2% | 25.8% | 48.6%
15 | Cc1cc2c(C)c3cc(C)c(N)cc3nc2cc1N | 0.782% (active) | -6.68% (active) | 12.3% | -2.48% (active) | 13.3% | -1.9% (active) | 14.9% | 15.6% | 69.2% | -2.32% (active) | 57.8% | 12% | 4.58% (active) | -4.55% (active) | -9.81% (active) | 28.3% | 9.44% (active)
16 | CN(C)c1ccc(N=C2C=CC(=O)c3ccccc32)cc1 | 65.4% | 76.3% | 88% | 71.5% | 95.4% | 88.6% | 23.8% | 95.6% | 85.5% | 81.3% | 94.5% | -87% (active) | 93.3% | 53.1% | 78.4% | 67.3% | 54.8%
17 | Cc1cc(Nc2ccc(Cl)cc2)nc(NCCCNc2ccnc3cc(Cl)ccc23)n1 | -59.8% (active) | -53.5% (active) | -5.16% (active) | -3.7% (active) | -78.7% (active) | 6.54% (active) | -80.1% (active) | -53.4% (active) | 2.15% (active) | -90.2% (active) | -86.7% (active) | -88.6% (active) | -67.4% (active) | -100% (active) | -97.4% (active) | -88.9% (active) | -33.4% (active)
18 | O=C(N/N=C/c1cc2ccccc2c2ccccc12)c1cc(O)c(O)c(O)c1 | 78.8% | 48.5% | 90.4% | 26.4% | 78.8% | 58.7% | 58% | 75.4% | 81.4% | 2.62% (active) | 49.4% | 35.3% | 25.4% | 67.6% | 26% | 94.5% | 83.2%
